This is an account of results in PubChem BioAssay (EPA / NIEHS).

A word on the AC50: it is the concentration giving half of the maximal activity seen.

A short description of test [1]: BSK_CASM3C_SRB: Viability Assessment in the BioMAP Diversity Plus: CASM3C Assay (AID 2283050).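 Further: total protein by SRB staining as cytotoxicity measure in parallel cultures; cells exposed to compound for 24 h.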 The settings on record: primary human coronary artery smooth muscle cells.
Read-out in test [2]: Thrombomodulin, THBD (gene 7056)
In words: BSK_CASM3C_Thrombomodulin: BioMAP Diversity Plus: CASM3C Assay for Thrombomodulin Biomarker Activity (AID 2283051).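 Further: thrombomodulin protein level measured by ELISA 24 h after dosing.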 The settings on record: primary human coronary artery smooth muscle cells; actives raise or lower the signal.

Read-out in test [3]: Tissue Factor, F3 (gene 2152)
In words: BSK_CASM3C_TissueFactor: BioMAP Diversity Plus: CASM3C Assay for Tissue Factor Biomarker Activity (AID 2283052).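 Further: cell surface tissue factor protein level read by ELISA.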 The settings on record: primary human coronary artery smooth muscle cells; actives raise or lower the signal.

Read-out in test [4]: Interferon-gamma inducible Protein 10 (IP10), CXCL10 (gene 3627)
Briefly: BSK_hDFCGF_IP10: BioMAP Diversity Plus: hDFCGF Assay for Interferon-gamma inducible Protein 10 (IP10) Biomarker Activity (AID 2283053). The settings on record: primary human foreskin fibroblasts; actives raise or lower the signal. Put shortly: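 IP-10 levels, quantified by ELISA, are taken from human foreskin fibroblast cultures 24 h after chemical treatment, with DMSO serving as negative control and baseline for bidirectional analysis.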

Read-out in test [5]: Urokinase-type plasminogen activator receptor (uPAR), PLAUR (gene 5329)
In words: BSK_CASM3C_uPAR: BioMAP Diversity Plus: CASM3C Assay for Urokinase-type plasminogen activator receptor (uPAR) Biomarker Activity (AID 2283054).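 Further: cell-surface uPAR protein level quantified by ELISA.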 To be noted: primary human coronary artery smooth muscle cells; actives raise or lower the signal.

Read-out in test [6]: Vascular cell adhesion molecule 1 (VCAM1), VCAM1 (gene 7412)
Briefly: BSK_CASM3C_VCAM1: BioMAP Diversity Plus: CASM3C Assay for Vascular cell adhesion molecule 1 (VCAM1) Biomarker Activity (AID 2283055).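 Further: VCAM-1 protein level quantified by ELISA on the cells.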 To be noted: primary human coronary artery smooth muscle cells; actives raise or lower the signal.

Read-out in test [7]: Collagen III, COL3A1 (gene 1281)
Briefly: BSK_hDFCGF_CollagenIII: BioMAP Diversity Plus: hDFCGF Assay for Collagen III Biomarker Activity (AID 2283056). The settings on record: primary human foreskin fibroblasts; actives raise or lower the signal. Put shortly:
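hDFCGF primary human dermal fibroblasts; 24 h chemical exposure; collagen III by ELISA; bidirectional curve fit vs DMSO baseline (gain or loss of signal).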

Read-out in test [8]: Interleukin-8 (IL8), CXCL8 (gene 3576)
Briefly: BSK_hDFCGF_IL8: BioMAP Diversity Plus: hDFCGF Assay for Interleukin-8 (IL8) Biomarker Activity (AID 2283058). The settings on record: primary human foreskin fibroblasts; actives raise or lower the signal. Put shortly: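 ELISA read-out of IL-8 from primary human foreskin fibroblast cultures taken 24 h after dosing; values are bidirectional fits relative to DMSO vehicle.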

A short description of test [9]: BSK_hDFCGF_Proliferation: Cell Proliferation Assessment in the BioMAP Diversity Plus: hDFCGF Assay (AID 2283059).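 Further: curves fitted for both rise and fall of signal versus DMSO baseline.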 To be noted: primary human foreskin fibroblasts. In short, it runs like this:
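Sub-confluent human foreskin fibroblast cultures receive test chemical […]. Relative cell number is quantified by sulforhodamine B staining (0.1%, after 10% TCA fixation) at 560 nm, with bidirectional fitting referenced to DMSO.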

Read-out in test [10]: Epidermal growth factor receptor (EGFR), EGFR (gene 1956)
In words: BSK_hDFCGF_EGFR: BioMAP Diversity Plus: hDFCGF Assay for Epidermal growth factor receptor (EGFR) Biomarker Activity (AID 2283057). To be noted: primary human foreskin fibroblasts; actives raise or lower the signal. In short, it runs like this:
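Measured by ELISA: EGFR levels on primary human foreskin fibroblasts 24 h after chemical treatment, analysed relative to DMSO with bidirectional fitting.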

Where “and” joins values, the source holds several entries; their conditions need not be identical. Identical values can stand only once. Some compounds were tested as several samples or in several runs, with calls that do not always agree. Calls of active or inactive are those of the source. How the source made its calls: active means hit-call score of the fitted dose curve at least 0.9, where 1 is the maximum; inactive means score below 0.9.

Take `FC(F)(F)C(F)(F)C(F)(F)C(F)(F)C(F)(F)C(F)(F)C(F)(F)C(F)(F)CCS`: the result in test [1], in test [2], in test [3], in test [4], in test [5] and in test [6] was inactive. In addition, the outcome in [7], in [8] and in [9] was inactive. Moreover, the concentration at half-maximal activity (AC50) in [3] is 43.8 nM (active).
Consider `C=CC(=O)OCC(F)(F)C(F)(F)C(F)(F)C(F)(F)COC(=O)C=C`, for which the AC50 in test [1] was 43 µM (active) and 43.7 µM (active); in test [3], 52.7 µM (active) and 47.5 µM (active); in test [4] it was 8.28 µM (active) and 8.38 µM (active); in test [5] it was 48.9 µM (active) and 50 µM (active); in [6] it was 17.7 µM (active) and 19.7 µM (active); in test [10], 30 µM (active). For the same compound, the AC50 in test [8] was 11.5 µM (active) and 14.4 µM (active); in [9], 2.13 µM (active) and 1.2 µM (active). In addition, the result in [2], in test [7] and in test [10] was inactive.
As for `COC(=O)CCC(F)(F)C(F)(F)C(F)(F)C(F)(F)F`, the result in test [1], in [2], in test [3], in test [4], in test [5] and in [6] was inactive. The outcome in test [7], in [10], in test [8] and in [9] was inactive.
With `CCCCC(CC)COP(=O)(O)OCC(CC)CCCC` (centres undefined), the outcome in test [1], in test [2], in [3], in test [5], in [6] and in test [10] was inactive. Also, the result in test [8] was inactive. Also, the AC50 in test [4] was 24.9 µM (active) and 28.3 µM (active); in [6], 988 nM (active); in test [7], 26.9 µM (active) and 27.5 µM (active); in test [10], 20 µM (active); in test [9] it was 32.9 µM (active) and 34.6 µM (active).
In the case of `FC(F)(F)C(F)(F)C(F)(F)C(F)(F)C(F)(F)C(F)(F)CC1CO1` (centres undefined), the outcome in test [1], in [2], in test [3], in [4], in [5] and in [6] was inactive. In addition, the outcome in test [7], in test [10], in test [8] and in [9] was inactive.
Regarding `FC(F)(F)C(F)(F)C(F)(F)C(F)(F)C(F)(F)C(F)(F)C(F)(F)C(F)(F)F`, the outcome in test [1], in [2], in [3], in [4], in test [5] and in test [6] was inactive. Moreover, the result in [7], in test [10], in [8] and in [9] was inactive.
Take `NC(=O)C(F)(F)C(F)(F)C(F)(F)C(F)(F)F`: the outcome in [1], in test [2], in test [3], in [4], in test [5] and in test [6] was inactive. Moreover, the outcome in [7], in test [10], in [8] and in test [9] was inactive.
Turning to `O=C(O)C(F)(F)C(F)(F)C(F)(F)C(F)(F)C(F)(F)C(F)(F)C(F)(F)C(F)(F)C(F)(F)C(F)F`, the outcome in [1], in test [2], in [3], in test [5], in test [6] and in [10] was inactive. The outcome in test [8] was inactive. In addition, the AC50 in test [4] is 18.3 µM (active) and 12.8 µM (active); in test [7], 3.34 µM (active) and 8.08 µM (active); in test [9] it was 15.8 µM (active) and 18.9 µM (active).
Consider `C=CC(F)(F)C(F)(F)C(F)(F)C(F)(F)C(F)(F)C(F)(F)C(F)(F)C(F)(F)F`, for which the outcome in [1], in test [2], in test [3], in test [4], in [5] and in test [6] was inactive. The outcome in test [7], in test [10], in test [8] and in test [9] was inactive. In test [10], the AC50 is 0.27 µM (active).
Take `FC(F)(F)C(F)(F)C(F)(F)C(F)(F)C(F)(F)C(F)(F)CCS`: the outcome in [1], in test [2], in test [3], in test [4], in test [5] and in [6] was inactive. Moreover, the outcome in test [7], in [10], in [8] and in test [9] was inactive.
Regarding `CCCCOCCOCCOC(=O)CCCCC(=O)OCCOCCOCCCC`, the outcome in test [1], in test [2], in test [3], in test [4], in [5] and in [6] was inactive. Further, the outcome in test [7], in test [10], in test [8] and in [9] was inactive.
In the case of `Nc1ccc([N+](=O)[O-])cc1O`, the outcome in test [1], in test [3], in [4], in test [5], in [6] and in [7] was inactive. Also, the outcome in test [10] and in test [8] was inactive. The values for the AC50 in [2] and in test [9] were 20 µM (active) and 11.1 µM (active), respectively.
With `FC(F)(F)C(F)(F)C(F)(F)CI`, the result in test [1], in test [2], in test [3], in test [4], in [5] and in [6] was inactive. Moreover, the outcome in test [7], in test [10], in test [8] and in test [9] was inactive.
`CCCCCCCCCCCCCCCC[N+](C)(C)Cc1ccccc1`: the AC50 in test [1] is 5.23 µM (active); in test [3] it was 7360 nM (active); in test [4], 2.56 µM (active); in [5] it was 7.8 µM (active); in test [6], 4200 nM (active); in [7], 666 nM (active). Moreover, the figures for the AC50 in test [8] and in test [9] were 3.86 µM (active) and 0.59 µM (active), respectively. The result in test [2] and in [10] was inactive.
